In the supplement of paper PMC10849652:
Targets with a hit are over-represented here; the source holds about 7,900 in all. About 0.6% of all pairs of compound and target were hits.

Columns and labels:
Experiment in all cases: log2 fold change, soluble protein after heating vs DMSO (PISA); higher = thermal stabilisation; K562 cells, 10 uM, 30 min; active = over 0.2 and 3.5 SD of the protein, either way, in both replicates (recomputed)
ZNF217 = ZNF217 (UniProt O75362)
Summary of the method: (§1)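 Quantification of soluble protein used TMTpro 16plex LC-MS/MS, with channel sums equalised. Samples were the supernatant after 21,000xg for 90 min of pooled aliquots from K562 cells (2×10^6 cells/mL) treated with 10 μM compound for 30 min, heated for 3 min over 48°C-58°C, and extracted in PBS with 0.5% NP-40 at 4°C. Values, from duplicates, describe thermal stability against control samples on a log2 fold-change scale.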

ZNF239 = ZNF239 (UniProt Q16600)
Summary of the method: as §1

ZNF277 = ZNF277 (UniProt Q9NRM2)
Summary of the method: as §1

ZNF579 = ZNF579 (UniProt Q8NAF0)
Summary of the method: as §1

ZNF580 = ZNF580 (UniProt Q9UK33)
Summary of the method: as §1

ZNF609 = ZNF609 (UniProt O15014)
Summary of the method: as §1

ZNF622 = ZNF622 (UniProt Q969S3)
Summary of the method: as §1

ZRANB2 = ZRANB2 (UniProt O95218)
Summary of the method: as §1

ZNF511 isoform 1 = ZNF511 isoform 1 (UniProt Q8NB15)
Summary of the method: as §1

Measured: log2 fold change

ZNF580, sequence (Q9UK33 whole entry, looked up): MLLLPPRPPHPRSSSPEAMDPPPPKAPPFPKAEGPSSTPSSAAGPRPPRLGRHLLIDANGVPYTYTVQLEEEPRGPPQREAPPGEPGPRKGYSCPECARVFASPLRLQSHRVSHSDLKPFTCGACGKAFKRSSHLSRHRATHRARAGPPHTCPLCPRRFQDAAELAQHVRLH
ZNF239, sequence (Q16600 whole entry, looked up): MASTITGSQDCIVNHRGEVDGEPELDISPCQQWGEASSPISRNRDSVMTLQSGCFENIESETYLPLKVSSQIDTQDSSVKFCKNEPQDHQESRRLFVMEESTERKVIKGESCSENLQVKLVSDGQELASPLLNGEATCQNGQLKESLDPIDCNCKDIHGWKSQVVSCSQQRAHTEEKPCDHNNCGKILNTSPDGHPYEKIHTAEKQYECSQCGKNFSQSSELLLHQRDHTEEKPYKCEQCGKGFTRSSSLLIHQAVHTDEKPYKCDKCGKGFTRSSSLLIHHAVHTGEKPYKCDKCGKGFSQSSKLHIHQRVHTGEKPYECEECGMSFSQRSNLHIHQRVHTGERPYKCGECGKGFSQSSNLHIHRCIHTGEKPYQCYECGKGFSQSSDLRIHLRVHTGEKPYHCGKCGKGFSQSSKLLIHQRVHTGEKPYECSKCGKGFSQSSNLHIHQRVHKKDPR
ZNF622, sequence (Q969S3 whole entry, looked up): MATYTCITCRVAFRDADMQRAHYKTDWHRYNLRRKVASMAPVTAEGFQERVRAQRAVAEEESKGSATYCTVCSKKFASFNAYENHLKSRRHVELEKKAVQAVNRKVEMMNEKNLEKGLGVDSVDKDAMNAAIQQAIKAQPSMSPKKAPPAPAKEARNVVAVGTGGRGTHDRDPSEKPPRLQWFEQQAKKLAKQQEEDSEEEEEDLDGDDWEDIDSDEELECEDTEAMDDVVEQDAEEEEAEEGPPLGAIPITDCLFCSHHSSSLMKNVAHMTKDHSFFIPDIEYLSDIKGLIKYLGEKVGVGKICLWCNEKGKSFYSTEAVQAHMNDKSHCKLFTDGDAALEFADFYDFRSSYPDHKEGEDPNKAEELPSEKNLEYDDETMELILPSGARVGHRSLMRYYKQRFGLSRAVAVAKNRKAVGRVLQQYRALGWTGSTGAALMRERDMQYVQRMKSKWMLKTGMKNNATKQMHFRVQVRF
ZNF609, sequence (O15014 whole entry, looked up): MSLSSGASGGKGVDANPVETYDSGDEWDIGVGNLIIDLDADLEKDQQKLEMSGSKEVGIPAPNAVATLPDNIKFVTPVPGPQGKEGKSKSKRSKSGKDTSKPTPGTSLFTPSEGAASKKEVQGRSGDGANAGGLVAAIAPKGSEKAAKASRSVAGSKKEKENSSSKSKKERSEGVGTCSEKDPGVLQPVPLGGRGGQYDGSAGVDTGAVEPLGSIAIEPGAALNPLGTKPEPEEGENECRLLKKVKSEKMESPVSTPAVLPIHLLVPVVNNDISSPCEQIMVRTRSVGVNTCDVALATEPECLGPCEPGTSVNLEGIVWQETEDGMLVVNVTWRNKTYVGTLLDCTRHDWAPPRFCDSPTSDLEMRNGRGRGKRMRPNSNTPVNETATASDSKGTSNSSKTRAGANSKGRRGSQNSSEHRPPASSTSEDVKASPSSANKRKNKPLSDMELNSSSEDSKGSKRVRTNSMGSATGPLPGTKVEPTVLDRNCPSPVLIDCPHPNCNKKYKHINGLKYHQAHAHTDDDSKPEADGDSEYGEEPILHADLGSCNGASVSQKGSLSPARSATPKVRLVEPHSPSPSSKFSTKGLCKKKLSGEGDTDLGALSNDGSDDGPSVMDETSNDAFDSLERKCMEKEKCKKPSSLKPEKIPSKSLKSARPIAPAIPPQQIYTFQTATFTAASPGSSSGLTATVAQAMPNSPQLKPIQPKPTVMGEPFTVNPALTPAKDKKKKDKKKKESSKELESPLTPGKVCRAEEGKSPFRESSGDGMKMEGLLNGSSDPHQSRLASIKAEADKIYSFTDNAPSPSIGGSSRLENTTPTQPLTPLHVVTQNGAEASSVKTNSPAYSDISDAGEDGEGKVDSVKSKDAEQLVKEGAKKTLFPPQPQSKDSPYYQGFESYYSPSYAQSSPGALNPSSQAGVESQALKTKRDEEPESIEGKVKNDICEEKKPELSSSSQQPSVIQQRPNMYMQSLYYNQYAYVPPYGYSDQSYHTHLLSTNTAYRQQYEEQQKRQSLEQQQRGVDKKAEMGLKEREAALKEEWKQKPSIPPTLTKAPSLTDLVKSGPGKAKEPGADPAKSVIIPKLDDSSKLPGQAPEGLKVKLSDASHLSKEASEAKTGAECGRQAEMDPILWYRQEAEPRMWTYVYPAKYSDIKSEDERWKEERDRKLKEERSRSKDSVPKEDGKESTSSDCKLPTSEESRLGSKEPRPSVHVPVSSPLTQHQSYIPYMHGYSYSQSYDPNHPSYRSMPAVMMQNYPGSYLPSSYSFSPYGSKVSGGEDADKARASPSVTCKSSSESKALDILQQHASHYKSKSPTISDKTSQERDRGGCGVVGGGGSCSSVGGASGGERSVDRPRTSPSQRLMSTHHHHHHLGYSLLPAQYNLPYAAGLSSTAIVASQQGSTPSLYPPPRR
ZNF217, sequence (O75362 whole entry, looked up): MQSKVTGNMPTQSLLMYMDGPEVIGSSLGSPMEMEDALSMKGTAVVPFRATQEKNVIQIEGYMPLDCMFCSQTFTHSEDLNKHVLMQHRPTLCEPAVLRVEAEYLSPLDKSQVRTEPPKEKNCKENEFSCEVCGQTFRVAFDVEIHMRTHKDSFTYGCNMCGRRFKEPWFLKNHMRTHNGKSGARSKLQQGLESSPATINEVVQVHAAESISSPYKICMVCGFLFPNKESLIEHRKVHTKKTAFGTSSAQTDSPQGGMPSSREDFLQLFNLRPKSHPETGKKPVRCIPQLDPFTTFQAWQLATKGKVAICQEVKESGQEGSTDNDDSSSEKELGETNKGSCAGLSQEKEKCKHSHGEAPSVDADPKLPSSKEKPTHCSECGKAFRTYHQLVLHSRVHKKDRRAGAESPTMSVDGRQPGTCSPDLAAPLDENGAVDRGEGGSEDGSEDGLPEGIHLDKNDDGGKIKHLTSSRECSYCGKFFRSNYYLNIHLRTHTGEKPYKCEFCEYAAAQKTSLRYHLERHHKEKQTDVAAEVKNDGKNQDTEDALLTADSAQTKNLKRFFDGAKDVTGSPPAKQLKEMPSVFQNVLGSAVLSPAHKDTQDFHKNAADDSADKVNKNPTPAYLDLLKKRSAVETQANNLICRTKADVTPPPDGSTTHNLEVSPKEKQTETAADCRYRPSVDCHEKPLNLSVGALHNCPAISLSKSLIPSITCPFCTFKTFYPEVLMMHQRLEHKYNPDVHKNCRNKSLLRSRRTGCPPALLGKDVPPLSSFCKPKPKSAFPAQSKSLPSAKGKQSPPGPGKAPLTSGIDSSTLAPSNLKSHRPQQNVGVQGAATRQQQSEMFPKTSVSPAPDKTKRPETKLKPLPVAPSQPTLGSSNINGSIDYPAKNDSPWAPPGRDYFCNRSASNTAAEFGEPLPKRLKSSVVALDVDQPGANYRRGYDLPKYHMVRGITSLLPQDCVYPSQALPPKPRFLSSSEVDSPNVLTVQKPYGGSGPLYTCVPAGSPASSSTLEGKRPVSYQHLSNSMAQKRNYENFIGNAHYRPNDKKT
ZRANB2, sequence (O95218 whole entry, looked up): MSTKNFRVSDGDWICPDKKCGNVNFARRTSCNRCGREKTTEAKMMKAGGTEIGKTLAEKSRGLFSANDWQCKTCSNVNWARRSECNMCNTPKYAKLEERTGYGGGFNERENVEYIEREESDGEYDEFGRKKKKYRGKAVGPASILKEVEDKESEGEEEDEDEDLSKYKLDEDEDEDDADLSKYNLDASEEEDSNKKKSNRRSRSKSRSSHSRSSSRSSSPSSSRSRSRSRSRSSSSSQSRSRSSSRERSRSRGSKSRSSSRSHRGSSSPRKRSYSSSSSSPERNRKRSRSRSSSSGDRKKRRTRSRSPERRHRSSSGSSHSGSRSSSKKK
ZNF511 isoform 1, sequence (Q8NB15 whole entry, looked up, canonical isoform): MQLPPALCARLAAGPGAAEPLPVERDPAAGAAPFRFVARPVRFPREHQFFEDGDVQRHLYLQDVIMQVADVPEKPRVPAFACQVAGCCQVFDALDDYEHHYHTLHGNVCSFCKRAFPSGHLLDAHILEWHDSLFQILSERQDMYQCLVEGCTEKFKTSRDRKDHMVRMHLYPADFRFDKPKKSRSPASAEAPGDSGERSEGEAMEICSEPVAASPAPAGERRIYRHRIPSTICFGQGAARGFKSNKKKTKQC
ZNF277, sequence (Q9NRM2 whole entry, looked up): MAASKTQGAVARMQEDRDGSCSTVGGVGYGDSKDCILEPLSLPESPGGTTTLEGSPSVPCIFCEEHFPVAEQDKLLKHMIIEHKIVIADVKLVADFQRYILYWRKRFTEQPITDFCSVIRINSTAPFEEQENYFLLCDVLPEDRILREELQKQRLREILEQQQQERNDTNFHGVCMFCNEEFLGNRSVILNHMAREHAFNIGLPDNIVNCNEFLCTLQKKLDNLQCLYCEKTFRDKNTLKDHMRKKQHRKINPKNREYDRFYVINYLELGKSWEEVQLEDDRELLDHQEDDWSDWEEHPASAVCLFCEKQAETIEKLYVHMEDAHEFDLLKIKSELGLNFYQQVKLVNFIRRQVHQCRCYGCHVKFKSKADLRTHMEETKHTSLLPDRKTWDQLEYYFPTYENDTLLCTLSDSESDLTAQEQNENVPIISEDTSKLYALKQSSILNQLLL

Cc1ccc(-n2nc(C(C)(C)C)cc2NC(=O)Nc2ccc(OCCN3CCOCC3)c3ccccc23)cc1 [doramapimod]
inactive: ZNF217 -0.027 | ZNF239 0.069 | ZNF277 0.123 | ZNF579 0.11 | ZNF580 0.165 | ZNF609 0.036 | ZNF622 0.009 | ZRANB2 -0.014

CN1CCC(CNc2ccc3ncc(-c4cccc(OC(F)(F)F)c4)n3n2)CC1
inactive: ZNF217 -0.081 | ZNF239 -0.063 | ZNF277 0.077 | ZNF579 0.103 | ZNF580 0.054 | ZNF609 -0.134 | ZNF622 0.03 | ZRANB2 0.01

Cc1nc(Nc2ncc(C(=O)Nc3c(C)cccc3Cl)s2)cc(N2CCN(CCO)CC2)n1 [dasatinib]
inactive: ZNF217 -0.136 | ZNF239 -0.074 | ZNF277 0.019 | ZNF579 -0.148 | ZNF580 -0.085 | ZNF609 0 | ZNF622 0.012 | ZRANB2 0.078

CC(C)N(C[C@H]1O[C@@H](n2cnc3c(N)ncnc32)[C@H](O)[C@@H]1O)[C@H]1C[C@@H](CCc2nc3cc(C(C)(C)C)ccc3[nH]2)C1 [pinometostat]
inactive: ZNF217 0.002 | ZNF239 -0.008 | ZNF277 0.267 | ZNF579 0.02 | ZNF580 -0.072 | ZNF609 0.03 | ZNF622 0.014 | ZRANB2 0.012

Nc1ccccc1NC(=O)c1ccc(CNC(=O)OCc2cccnc2)cc1 [entinostat]
inactive: ZNF217 0.075 | ZNF239 -0.023 | ZNF511 isoform 1 -0.078 | ZNF579 -0.036 | ZNF580 0 | ZNF609 -0.061 | ZNF622 -0.007 | ZRANB2 -0.024

C[C@@H](Oc1cc(-c2cnn(C3CCNCC3)c2)cnc1N)c1c(Cl)ccc(F)c1Cl [crizotinib]
inactive: ZNF217 -0.121 | ZNF239 -0.124 | ZNF277 -0.181 | ZNF579 0.112 | ZNF580 0.164 | ZNF609 -0.113 | ZNF622 -0.029 | ZRANB2 0.014

c1cc(OCCN2CCCCC2)cc(-c2n[nH]c3ccc(-c4nnc[nH]4)cc23)c1
inactive: ZNF217 -0.096 | ZNF277 -0.275 | ZNF511 isoform 1 -0.043 | ZNF579 0.078 | ZNF580 -0.083 | ZNF609 -0.003 | ZNF622 0.092 | ZRANB2 0.021

CNCc1ccc(-c2[nH]c3cc(F)cc4c3c2CCNC4=O)cc1 [rucaparib]
inactive: ZNF217 -0.025 | ZNF277 0 | ZNF511 isoform 1 -0.006 | ZNF579 0.01 | ZNF580 0.136 | ZNF609 -0.034 | ZNF622 -0.194 | ZRANB2 -0.034

COc1ccc(Cn2ccc3ccc(C(=O)NO)cc32)cc1
inactive: ZNF217 -0.024 | ZNF239 -0.178 | ZNF277 -0.073 | ZNF579 0.056 | ZNF580 -0.134 | ZNF609 -0.034 | ZNF622 -0.033 | ZRANB2 -0.022

CNc1nc(-c2ccc3c(N)n[nH]c3c2)cc(N2C[C@@H](C(=O)NC3CCCCC3)CC[C@H]2C)n1
inactive: ZNF217 -0.183 | ZNF239 -0.055 | ZNF277 0.11 | ZNF579 0.089 | ZNF580 0.128 | ZNF609 -0.004 | ZNF622 -0.019 | ZRANB2 -0.066

O=C(CCCCCCC(=O)Nc1ccccc1)NO [vorinostat]
inactive: ZNF217 0.056 | ZNF239 0.275 | ZNF277 -0.022 | ZNF579 -0.032 | ZNF580 -0.064 | ZNF609 -0.128 | ZNF622 -0.049 | ZRANB2 -0.03

Cc1cccc(-c2[nH]c(C(C)(C)C)nc2-c2ccc3nccnc3c2)n1
inactive: ZNF217 0.01 | ZNF239 0.013 | ZNF277 -0.107 | ZNF579 -0.073 | ZNF580 -0.183 | ZNF609 0.014 | ZNF622 0.008 | ZRANB2 -0.05
